Test systems include SK-MEL-2 melanoma; EKVX NSCLC; SN12C renal; UO-31 renal; TK-10 renal; ACHN renal; CAKI-1 renal; A498 renal; CCRF-CEM leukemia; MOLT-4 leukemia; SR leukemia; RPMI-8226 leukemia; OVCAR-8 ovarian; OVCAR-5 ovarian; OVCAR-4 ovarian; SK-OV-3 ovarian; IGROV1 ovarian; OVCAR-3 ovarian; HS 578T breast; NCI/ADR-RES ovarian.
Holding throughout (test): NCI-60 one-dose screen, 48 h (100 = growth as untreated, 0 = no growth, -100 = all killed)
Holding throughout (conditions): 10 µM unless noted

We go through eight compounds from PubChem BioAssay (NCI).

Molecules are shown by their SMILES. This is part of a sample that, as a whole, favours compounds with a hit. Of some 83,000 tested, about 20% had one in any assay.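 Growth was measured after 48 h exposure to one concentration of compound in 96-well plates. Values under 10 count as active.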 Values without a mark were called inactive. The source made the active and inactive calls.

`c1ccc2c(NCCCN3CCN(CCCNc4c5ccccc5nc5ccccc45)CC3)c3ccccc3nc2c1`: the growth is -76.8% [100 µM] (active) in the assay with SK-MEL-2 melanoma; -48.6% [100 µM] (active) in the assay on EKVX NSCLC; -35.9% [100 µM] (active) with SN12C renal; -27.6% [100 µM] (active) in the assay with UO-31 renal; -9.59% [100 µM] (active) in the assay on TK-10 renal; -60.9% [100 µM] (active) in the assay on ACHN renal. Besides, the growth in the assay with CAKI-1 renal was -15.5% [100 µM] (active); with A498 renal, -31.9% [100 µM] (active); with CCRF-CEM leukemia it was -0.0236% [100 µM] (active); with MOLT-4 leukemia, -5.28% [100 µM] (active); with SR leukemia, -3.4% [100 µM] (active); in the assay with RPMI-8226 leukemia, -9.92% [100 µM] (active). Also, the growth in the assay with OVCAR-8 ovarian is -37.8% [100 µM] (active); in the assay with OVCAR-5 ovarian, -31.3% [100 µM] (active); in the assay on OVCAR-4 ovarian, -48.8% [100 µM] (active); in the assay with SK-OV-3 ovarian, -28.4% [100 µM] (active); with IGROV1 ovarian it was -31.6% [100 µM] (active); with OVCAR-3 ovarian, -34.4% [100 µM] (active). In addition, the figures for the growth with HS 578T breast and in the assay on NCI/ADR-RES ovarian were -19.1% [100 µM] (active) and 35.7% [100 µM], respectively.

Take `O=[N+]([O-])c1ccc2[nH]c(=S)n(/C=C(/c3ccc(Cl)cc3Cl)S(=O)(=O)Cc3ccc(Cl)cc3Cl)c2c1`: the growth in the assay on SK-MEL-2 melanoma was 102%; in the assay on EKVX NSCLC, 92.9%; in the assay with SN12C renal, 94.6%; with UO-31 renal it was 97.2%; in the assay on TK-10 renal it was 101%; with ACHN renal it was 98.1%. Moreover, the growth in the assay on CAKI-1 renal is 97.4%; with A498 renal, 103%; in the assay with CCRF-CEM leukemia, 103%; in the assay on MOLT-4 leukemia it was 98.3%; in the assay on SR leukemia it was 83.1%; with RPMI-8226 leukemia, 98.7%. Further, the growth in the assay with OVCAR-8 ovarian is 93.7%; in the assay on OVCAR-5 ovarian it was 108%; in the assay with OVCAR-4 ovarian, 95.9%; in the assay on SK-OV-3 ovarian it was 99.1%; with IGROV1 ovarian, 104%; in the assay on OVCAR-3 ovarian, 117%. For the same compound, the growth in the assay on HS 578T breast is 106%; with NCI/ADR-RES ovarian, 100%.

On to `Cc1ccc(/C=N/NC(N)=S)s1`, for which the growth with SK-MEL-2 melanoma is 102%; with EKVX NSCLC, 96%; with SN12C renal, 99%; in the assay on UO-31 renal it was 90.5%; in the assay on TK-10 renal it was 105%; with ACHN renal, 103%. In addition, the growth is 92% in the assay with CAKI-1 renal; 95.2% in the assay on A498 renal; 100% in the assay on CCRF-CEM leukemia; 99.4% with MOLT-4 leukemia; 97.3% with SR leukemia; 100% in the assay with RPMI-8226 leukemia. Besides, the growth in the assay on OVCAR-8 ovarian is 107%; with OVCAR-5 ovarian, 104%; in the assay with OVCAR-4 ovarian, 110%; in the assay with SK-OV-3 ovarian, 111%; in the assay on IGROV1 ovarian, 113%; with OVCAR-3 ovarian, 105%. Moreover, the results for the growth with HS 578T breast and in the assay on NCI/ADR-RES ovarian were 106% and 109%, respectively.

For `NC(=O)N1CCOCC1`, the growth with SK-MEL-2 melanoma is 105%; in the assay on EKVX NSCLC it was 108%; with SN12C renal, 109%; in the assay on UO-31 renal, 79.8%; with TK-10 renal it was 92.4%; in the assay on ACHN renal it was 110%. In addition, the growth with CAKI-1 renal is 115%; with A498 renal, 92.7%; with CCRF-CEM leukemia, 88.9%; in the assay on MOLT-4 leukemia it was 93.7%; with SR leukemia, 89.8%; with RPMI-8226 leukemia, 94.8%. The growth in the assay with OVCAR-8 ovarian is 103%; in the assay with OVCAR-5 ovarian, 108%; with OVCAR-4 ovarian, 103%; with SK-OV-3 ovarian, 103%; in the assay with IGROV1 ovarian, 113%; in the assay on OVCAR-3 ovarian, 103%. The growth in the assay with HS 578T breast and in the assay with NCI/ADR-RES ovarian was 113% in each case.

With `CC(C)C(=O)OCCOc1ccc(C(C)(C)C)cc1`, the growth in the assay with SK-MEL-2 melanoma was 92.3%; with EKVX NSCLC, 103%; with SN12C renal, 89.4%; in the assay on UO-31 renal, 89.6%; in the assay on TK-10 renal, 93.7%; with ACHN renal, 101%. In addition, the growth was 100% in the assay on CAKI-1 renal; 94.2% in the assay with A498 renal; 98.6% in the assay with CCRF-CEM leukemia; 114% in the assay on MOLT-4 leukemia; 98.6% in the assay on SR leukemia; 97.7% with RPMI-8226 leukemia. Besides, the growth with OVCAR-8 ovarian was 99.5%; with OVCAR-5 ovarian, 103%; in the assay on OVCAR-4 ovarian, 98.6%; in the assay on SK-OV-3 ovarian, 108%; with IGROV1 ovarian it was 104%; with OVCAR-3 ovarian, 107%. In addition, the results for the growth with HS 578T breast and in the assay on NCI/ADR-RES ovarian were 93.9% and 100%, respectively.

Turning to `CC(C)NC(=O)OCc1c(COC(=O)NC(C)C)c(-c2ccc(Cl)cc2)n2c1CCC2`, the growth is 94.4% with SK-MEL-2 melanoma; 76.6% in the assay on EKVX NSCLC; 38.2% in the assay on SN12C renal; 50.6% with UO-31 renal; 57.6% with TK-10 renal; 11.1% in the assay on ACHN renal. Further, the growth is 6.56% (active) in the assay with CAKI-1 renal; 44.5% in the assay with A498 renal; 51.5% in the assay with CCRF-CEM leukemia; 21.9% in the assay with MOLT-4 leukemia; 2.94% (active) with SR leukemia; 93.4% with RPMI-8226 leukemia. Moreover, the growth is 63.3% with OVCAR-8 ovarian; 85.1% in the assay with OVCAR-5 ovarian; 48.9% with OVCAR-4 ovarian; 40.8% with SK-OV-3 ovarian; 70.3% with IGROV1 ovarian; 66% in the assay on OVCAR-3 ovarian. The growth is 73.6% in the assay with HS 578T breast and 46.5% in the assay with NCI/ADR-RES ovarian.

As to `N#Cc1ccc2nc[nH]c2c1`, the growth in the assay on SK-MEL-2 melanoma was 102%; in the assay on EKVX NSCLC, 104%; with SN12C renal, 110%; in the assay with UO-31 renal, 91.4%; in the assay with TK-10 renal, 108%; with ACHN renal, -68.5% (active). Moreover, the growth is 95% in the assay with CAKI-1 renal; 98.7% with A498 renal; 115% in the assay on CCRF-CEM leukemia; 109% in the assay with MOLT-4 leukemia; 106% in the assay on SR leukemia; 108% with RPMI-8226 leukemia. For the same compound, the growth in the assay with OVCAR-8 ovarian is 104%; in the assay with OVCAR-5 ovarian it was 108%; in the assay on OVCAR-4 ovarian it was 109%; in the assay on SK-OV-3 ovarian it was 109%; in the assay with IGROV1 ovarian it was 115%; in the assay with OVCAR-3 ovarian, 102%. The growth in the assay on HS 578T breast is 100%; with NCI/ADR-RES ovarian it was 110%.

In the case of `Nc1ccc2ccccc2c1-c1c(N)ccc2ccccc12`, the growth with SK-MEL-2 melanoma is 15.5%; with EKVX NSCLC, 36.5%; in the assay with SN12C renal, 37%; in the assay with UO-31 renal, 40.8%; in the assay with TK-10 renal it was 34.9%; in the assay on ACHN renal, 38.8%. The growth in the assay on CAKI-1 renal was 28.6%; with A498 renal, 14.6%; in the assay on CCRF-CEM leukemia it was 12.9%; in the assay on MOLT-4 leukemia, 17.4%; with SR leukemia it was 4.26% (active); in the assay on RPMI-8226 leukemia it was 24.9%. Further, the growth is 44% in the assay on OVCAR-8 ovarian; 57.1% in the assay on OVCAR-5 ovarian; 66% in the assay with OVCAR-4 ovarian; 30.8% with SK-OV-3 ovarian; 45.8% in the assay with IGROV1 ovarian; 5.64% (active) in the assay with OVCAR-3 ovarian. The growth in the assay on HS 578T breast was 35.6%; in the assay with NCI/ADR-RES ovarian it was 16.5%.
